Rows were chosen to be rich in hits. Some 6.8% of all compounds tested hit in one or more screens of this group.
T cruzi growth-1: T. cruzi proliferation inhibition; T. cruzi beta-gal in NIH3T3, GalScreen luminescence, 90 h; inhibition, % at 8.34 µM; hit rate 5.9% among 77,000; AID 624255;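 active = mean inhibition above about 93%, with at least 55% of replicates each passing it, limit read from the data, passing the limit was not always enough; inconclusive = only one of those two conditions holds; inactive = neither condition holds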
C diff growth: C. difficile growth inhibition. growth activity, negative = inhibition, % at 16 µg/mL (by protocol). hit rate 0.25% among 86,000. Clostridium difficile clinical isolate growth, OD600, 24 h; stronger effect = lower value;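 active = mean growth activity at or below -80% and every replicate also at or below -80%; inconclusive = mean at or below -80% but some replicate above -80%; inactive = mean growth activity above -80%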
Pf Dd2 inh: P. falciparum Dd2 growth inhibition; SYBR Green, 72 h; stronger effect = lower value; activity change, % at 10 µM; hit rate 2.3% among 94,000; in the data active = activity change below about -80%; inconclusive = no clear call, values can overlap the other calls
T cruzi growth-2: Trypanosoma cruzi proliferation inhibition. shares compounds with T cruzi growth-1. hit rate 72% among 5,600. inhibition, % at 8.35 µM. T. cruzi beta-gal in NIH3T3, GalScreen luminescence, 90 h;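 active = mean replicate inhibition above about 95% and at least 55% of replicates individually reaching it, limit read from the data; inconclusive = only one of the two criteria is met; inactive = neither criterion is met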
T cruzi growth-3: Trypanosoma cruzi proliferation inhibition. inhibition, % at 2.09 µM. hit rate 21% among 5,600. shares compounds with T cruzi growth-1. T. cruzi beta-gal in NIH3T3, GalScreen luminescence, 90 h. AID 651740;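 active = mean inhibition above about 95%, with at least 55% of replicates also reaching it, limit read from the data; inconclusive = meets just one of the two conditions; inactive = meets neither condition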
NIH3T3 tox: kills mouse NIH/3T3 fibroblasts. shares compounds with T cruzi growth-1. NIH/3T3 viability, CellTiter-Glo ATP luminescence, 90 h. cytotoxicity (signal decrease), % at 8.35 µM. hit rate 14% among 5,600;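 active = mean signal decrease across replicates above about 35% based on untreated-well scatter, with enough replicates individually passing, limit read from the data; inconclusive = no rule stated though some were filed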
3T3 cytotox 2: kills mouse NIH/3T3 fibroblasts | NIH/3T3 viability, CellTiter-Glo ATP luminescence, 90 h | shares compounds with T cruzi growth-1 | inhibition, % at 24.9 µM | hit rate 56% among 5,600;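 active = mean loss of cell viability signal at or above a set limit, and enough replicates individually reaching it; inconclusive = meets only the mean limit or only the replicate share; inactive = meets neither condition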
Large screens that a line does not name were inactive (follow-up assays come after a bar, where shown).

CCC(=O)Nc1ccc2c(c1)OC[C@H](C)N(Cc1cncnc1)C[C@H](C)[C@H](OC)CN(C)C2=O	none
O=C(c1ccccc1F)N1CC[C@H]2[C@H](CO)Nc3ccc(-c4ccccc4)cc3[C@H]21	none
CC(C)C#Cc1ccc2c(c1)O[C@@H](CN(C)CC1CCCC1)[C@H](C)CN([C@H](C)CO)S2(=O)=O	T cruzi growth-1 92 | T cruzi growth-2 105 | T cruzi growth-3 98 | NIH3T3 tox 55 | 3T3 cytotox 2 104
C[C@@H]1CN([C@H](C)CO)C(=O)Cc2cc(NC(=O)CCCCCC(=O)Nc3ccccc3N)ccc2O[C@@H]1CN(C)C(=O)Nc1ccc2c(c1)OCO2	none
N#C[C@@H]1[C@@H](c2ccc(C#Cc3cccc(F)c3)cc2)[C@@H](CO)N1C(=O)C1CCCC1	T cruzi growth-1 100 | T cruzi growth-2 107 | T cruzi growth-3 inactive | NIH3T3 tox inactive | 3T3 cytotox 2 64
C[C@H](CO)N1C[C@H](C)[C@@H](CN(C)Cc2ccc(-c3ccccc3)cc2)Oc2ncc(C#CCN(C)C)cc2C1=O	T cruzi growth-1 inconclusive (no result: Pf Dd2 inh) | T cruzi growth-2 108 | T cruzi growth-3 inactive | NIH3T3 tox inactive | 3T3 cytotox 2 104
O=C1CN(S(=O)(=O)c2ccccc2)C[C@@H]2[C@H](c3ccc(Br)cc3)[C@H](CO)N12	none (no result: T cruzi growth-1)
C[C@@H]1CN([C@H](C)CO)C(=O)c2cc(NC(=O)Nc3ccc(F)cc3)ccc2O[C@@H](C)CCCCO[C@H]1CN(C)Cc1ccc2c(c1)OCO2	none
CCC(=O)NC[C@H]1[C@H](c2ccc(C3=CCCC3)cc2)[C@@H](CO)N1C(=O)C1CC1	none
COCC#Cc1ccc([C@@H]2[C@H]3CN(S(=O)(=O)c4ccc(OC)cc4)CCCCN3[C@H]2CO)cc1	T cruzi growth-1 99 | T cruzi growth-2 100 | T cruzi growth-3 inactive | NIH3T3 tox inactive | 3T3 cytotox 2 31
CC(C)C#Cc1ccc([C@H]2[C@H]3CN(C(=O)Nc4ccccc4)CCCCN3[C@H]2CO)cc1	none
C[C@H]1CN([C@@H](C)CO)C(=O)c2cccc(NC(=O)c3ccncc3)c2O[C@@H]1CN(C)CC1CC1	none
COCC#Cc1cnc2c(c1)C(=O)N([C@H](C)CO)C[C@H](C)[C@@H](CN(C)Cc1ccc(-c3ccccc3)cc1)O2	none
CC(C)NC(=O)Nc1ccc2c(c1)C(=O)N(C)[C@@H]1CC[C@@H](CC(=O)NC3CCCCC3)O[C@H]1CO2	none
C[C@H]1CN([C@@H](C)CO)S(=O)(=O)c2ccc(C3=CCCC3)cc2O[C@@H]1CN(C)C(=O)Nc1ccc2c(c1)OCO2	T cruzi growth-1 109.0 | T cruzi growth-2 95.9 | T cruzi growth-3 inactive | NIH3T3 tox inactive | 3T3 cytotox 2 27.5
O=C(Nc1cccc(F)c1)N1C[C@@H]2N[C@H](C1)C2c1ccc(-c2cccnc2)cc1 (stereo not given in full)	none (no result: T cruzi growth-1)
CN1C[C@H](O)COC[C@@H]2O[C@@H](CC(=O)N3CCN(c4ccccc4)CC3)CC[C@H]21	T cruzi growth-1 inconclusive | T cruzi growth-2 102.1 | T cruzi growth-3 inactive | NIH3T3 tox inactive | 3T3 cytotox 2 inactive
CC(=O)N(C)C[C@H]1Oc2cc(C#Cc3cccc(F)c3)ccc2S(=O)(=O)N([C@@H](C)CO)C[C@@H]1C	none
O=C(CN1CCOCC1)NCC[C@H]1CC[C@@H](NC(=O)Nc2ccc(Cl)cc2)[C@H](CO)O1	none
C[C@@H]1CN([C@H](C)CO)C(=O)c2cc(C#Cc3ccccn3)cnc2O[C@H]1CN(C)Cc1cncnc1	T cruzi growth-1 104.0 | T cruzi growth-2 106.7 | T cruzi growth-3 inactive | NIH3T3 tox inactive | 3T3 cytotox 2 inactive
COc1ccc(NC(=O)Nc2ccc3c(c2)C(=O)N([C@H](C)CO)C[C@@H](C)[C@@H](CN(C)Cc2ccc4c(c2)OCO4)OCCCC[C@@H](C)O3)cc1	T cruzi growth-1 124 | T cruzi growth-2 100 | T cruzi growth-3 inactive | NIH3T3 tox inactive | 3T3 cytotox 2 37
CO[C@H]1CN(C)C(=O)c2ccc(NC(C)=O)cc2OC[C@@H](C)NC[C@@H]1C	none
O=C1CCCn2cc(nn2)COC[C@H](Cc2ccccc2)N1	none (no result: T cruzi growth-1, Pf Dd2 inh)
C[C@@H]1CN([C@@H](C)CO)C(=O)c2cc(NC(=O)C3CCCCC3)ccc2O[C@@H](C)CCCCO[C@H]1CN(C)Cc1ccccc1	T cruzi growth-1 108.7 | T cruzi growth-2 108.0 | T cruzi growth-3 inactive | NIH3T3 tox inactive | 3T3 cytotox 2 45.2
CCCNC(=O)Nc1ccc2c(c1)C(=O)N(C)[C@@H]1CC[C@@H](CC(=O)NC3CCC3)O[C@H]1CO2	none
O=C(C[C@H]1CC[C@@H]2[C@H](COC[C@@H](O)CN2S(=O)(=O)c2cccc(Cl)c2)O1)NC1CCCC1	none (no result: C diff growth)
CCCNC(=O)N(C)C[C@H]1Oc2cc(C#CCN(C)C)ccc2S(=O)(=O)N([C@H](C)CO)C[C@H]1C	none
O=C(NCCCN1CCOCC1)[C@H]1N[C@H]2c3ccc(C4=CCCCC4)c(=O)n3C[C@H]2[C@@H]1CO	T cruzi growth-1 inconclusive | T cruzi growth-2 inactive | T cruzi growth-3 inactive | NIH3T3 tox inactive | 3T3 cytotox 2 inactive
CC(C)NC(=O)Nc1cccc2c1O[C@H](CN(C)Cc1ccc(-c3ccccc3)cc1)[C@@H](C)CN([C@@H](C)CO)C2=O	none
Cc1noc(C)c1S(=O)(=O)Nc1ccc2c(c1)C(=O)N([C@H](C)CO)C[C@H](C)[C@H](CN(C)Cc1ccc(C(F)(F)F)cc1)OCCCC[C@@H](C)O2	T cruzi growth-1 inconclusive (no result: C diff growth) | T cruzi growth-2 105.8 | T cruzi growth-3 inactive | NIH3T3 tox inactive | 3T3 cytotox 2 inconclusive
C[C@@H]1CN([C@@H](C)CO)C(=O)c2cc(NC(=O)CCCN(C)C)ccc2O[C@@H](C)CCCCO[C@@H]1CN(C)Cc1ccc(C(F)(F)F)cc1	none
C[C@@H]1CN([C@@H](C)CO)S(=O)(=O)c2ccc(C#CC3CCCC3)cc2O[C@@H]1CN(C)S(C)(=O)=O	T cruzi growth-1 inconclusive (no result: C diff growth) | T cruzi growth-2 inactive | T cruzi growth-3 inactive | NIH3T3 tox inactive | 3T3 cytotox 2 67
O=C(NCc1ccc(F)cc1)[C@H]1[C@H](CO)[C@H]2Cn3c(ccc(C4=CCCCC4)c3=O)[C@@H]1N2	none (no result: Pf Dd2 inh)
C[C@H](CO)N1C[C@H](C)[C@@H](CN(C)S(=O)(=O)c2ccc(Cl)cc2)OCCCC[C@H](C)Oc2ccc(N(C)C)cc2C1=O	none

Bioassay records deposited in PubChem BioAssay by Broad Institute.
